Measurements as given in PubChem BioAssay AID720555 (National Center for Advancing Translational Sciences (NCATS), 2013).
Values joined by “and” are separate entries in the source; they are usually repeats but may differ in a detail not shown here. Equal values may be shown once. Results filed as inconclusive are left out. Active and inactive are the calls of the source. Calls follow the shape of the dose curve; as a rule, active = well fitted inhibition curve with a large enough effect; inconclusive = small, poorly fitted or top-dose-only effect; inactive = no such curve, though single readings can be large or run the other way.

Biological target: RecQ-like DNA helicase BLM (Homo sapiens) (UniProt P54132)
Sequence (P54132 whole entry, looked up): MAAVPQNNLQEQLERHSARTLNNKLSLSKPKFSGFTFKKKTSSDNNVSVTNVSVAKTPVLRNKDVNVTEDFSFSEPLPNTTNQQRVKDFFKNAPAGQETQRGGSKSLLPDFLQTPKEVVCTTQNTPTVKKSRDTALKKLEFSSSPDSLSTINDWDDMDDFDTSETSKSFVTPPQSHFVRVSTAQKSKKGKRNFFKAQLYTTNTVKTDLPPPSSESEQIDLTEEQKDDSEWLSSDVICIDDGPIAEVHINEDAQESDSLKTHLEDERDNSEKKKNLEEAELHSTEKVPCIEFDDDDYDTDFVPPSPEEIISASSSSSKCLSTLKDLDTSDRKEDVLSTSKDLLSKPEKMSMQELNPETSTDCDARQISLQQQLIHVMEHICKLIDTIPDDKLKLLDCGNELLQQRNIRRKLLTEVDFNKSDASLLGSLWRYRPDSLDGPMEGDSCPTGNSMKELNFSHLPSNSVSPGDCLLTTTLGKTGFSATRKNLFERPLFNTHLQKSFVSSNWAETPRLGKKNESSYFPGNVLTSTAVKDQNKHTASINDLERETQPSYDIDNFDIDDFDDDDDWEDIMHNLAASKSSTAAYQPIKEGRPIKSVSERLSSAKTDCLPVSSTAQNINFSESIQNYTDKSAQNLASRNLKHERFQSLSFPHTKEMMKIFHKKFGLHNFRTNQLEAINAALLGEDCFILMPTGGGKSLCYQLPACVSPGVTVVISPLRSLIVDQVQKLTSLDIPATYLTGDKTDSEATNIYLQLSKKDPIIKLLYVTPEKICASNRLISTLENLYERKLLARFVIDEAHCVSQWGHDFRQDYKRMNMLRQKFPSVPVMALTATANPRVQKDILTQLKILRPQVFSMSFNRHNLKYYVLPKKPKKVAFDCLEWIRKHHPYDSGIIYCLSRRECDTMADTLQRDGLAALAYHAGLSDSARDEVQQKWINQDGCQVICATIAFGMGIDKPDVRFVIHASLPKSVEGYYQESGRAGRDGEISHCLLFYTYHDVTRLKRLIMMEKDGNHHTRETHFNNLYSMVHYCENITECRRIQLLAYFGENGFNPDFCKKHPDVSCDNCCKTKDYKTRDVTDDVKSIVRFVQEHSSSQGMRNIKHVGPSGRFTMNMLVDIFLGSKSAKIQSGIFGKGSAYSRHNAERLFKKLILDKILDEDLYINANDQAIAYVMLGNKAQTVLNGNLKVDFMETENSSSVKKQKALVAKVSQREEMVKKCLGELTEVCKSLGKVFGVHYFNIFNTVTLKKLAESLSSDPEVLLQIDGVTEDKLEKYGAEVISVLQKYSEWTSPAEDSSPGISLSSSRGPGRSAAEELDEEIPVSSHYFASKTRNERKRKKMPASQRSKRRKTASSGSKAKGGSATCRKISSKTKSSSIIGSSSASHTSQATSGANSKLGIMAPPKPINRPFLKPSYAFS
Assay: qHTS for Inhibitors of Bloom's syndrome helicase (BLM): Helicase DNA unwinding fluorescent orthogonal confirmatory assay for SAR
Settings: fluorescence, orthogonal confirmation; series mostly up to 55.6 µM
Excerpt: Human RecQ DNA helicases participate in maintenance of genome stability and DNA repair. While other types of helicases have been explored as targets for drug development, members of the RecQ family have remained less well characterized. Mutations of the Bloom helicase gene have been associated with the rare human genetic disease called Bloom syndrome. […] Moreover, identified inhibitors can be used in cells and animal models to examine the consequences of inhibition on the survival of cancer cells where it has been shown that BLM plays an important role.
A fluorescence-based, biochemical assay in 1536 well format was developed to evaluate inhibition of BLM DNA unwinding activity. This assay was used to screen the MLPCN library. The resulting compounds were subjected to orthogonal and secondary biochemical assays to triage the initial hits, to classify compounds based on mode of action and to derive structure activity relationships (SARs) of candidate effectors. The data herein is the result of the Helicase DNA unwinding fluorescent orthogonal confirmatory assay. This fluorescent-based assay employs a purified BLM enzyme and utilizes gel electrophoresis to monitor the helicase-mediated unwinding of a fluorescently-labeled DNA substrate. For this assay decrease in the single-stranded DNA product band on the gel = inhibition of the BLM helicase activity. Inhibition is the desired outcome for this assay.
NIH Chemical Genomics Center [NCGC]
NIH Molecular Libraries Probe Centers Network [MLPCN]
Assay Submitter (PI): Opher Gileadi, Structural Genomics Consortium, University of Oxford, UK
Unwinding assay for the BLM helicase was carried out in a reaction buffer containing 50 mM Tris-HCl pH 7.5, 50mM NaCl, 2mM MgCl2, 2mM ATP, 1mM DTT, and 0.1 mg/ml BSA. Optimal substrate and enzyme concentrations as well as reaction times were determined experimentally. All reactions were performed at room temperature and terminated by the addition of loading buffer containing 20mM EDTA and 2.5% bromophenol blue. Reaction products were then separated on 15% non-denaturing polyacrylamide gels in 1x TAE, and the DNA was visualized using the Bio-Rad ChemiDocTM XRS Gel Imager. Substrate and product bands were quantified using ImageJ. The data was normalized against no-inhibitor and no-enzyme controls.

Potency, active:
N#Cc1cc(NC(=O)Nc2cccc(-c3ccncc3)n2)ccc1Cl 0.631 µM
N/C(=N\c1nnc(-c2ccncc2)s1)Nc1ccc(Cl)c(Cl)c1 14.1 µM
Cc1cnccc1-c1nnc(NC(=O)Nc2ccc(F)c(C(F)(F)F)c2)s1 1.26 µM
O=C(Nc1ccc(Br)c(Br)c1)Nc1nnc(-c2ccncc2)s1 5.01 µM
O=c1c(Nc2ccc(Br)c(Br)c2)c(Nc2nnc(-c3ccncc3)s2)c1=O 6.31 µM
Nc1cc(NC(=O)Nc2nnc(-c3ccncc3)s2)ccc1Cl 11.2 µM
O=C(Nc1nnc(-c2ccncc2)s1)Nc1ccc(Cl)cc1F 28.2 µM
O=C(Nc1ccc(-c2cn[nH]c2)cc1)Nc1nnc(-c2ccncc2)s1 31.6 µM
O=C(Nc1ccc(F)c(C(F)(F)F)c1)Nc1cccc(-c2ccncc2)n1 4.47 µM
O=C(NCc1ccc(Cl)c(Cl)c1)Nc1nnc(-c2ccncc2)s1 39.8 µM
O=C(Nc1nnc(-c2ccncc2)s1)Nc1ccc(Cl)c2ccccc12 14.1 µM
Cc1cc(NC(=O)Nc2nnc(-c3ccncc3)s2)ccc1C#N 3.16 µM
Cc1cc(NC(=O)Nc2cccc(-c3ccncc3)n2)ccc1Br 12.6 µM
Cc1cc(NC(=O)Nc2nnc(-c3cccnc3)s2)ccc1Br 5.62 µM
O=C(Nc1ccc(Cl)c(C(F)(F)F)c1)Nc1nnc(-c2ccncc2)s1 7.08 µM
N#Cc1cc(NC(=O)Nc2nnc(-c3ccncc3)s2)ccc1Cl 0.398 µM
N#Cc1cccc(NC(=O)Nc2nnc(-c3ccncc3)s2)c1 8.91 µM
Cc1cc(NC(=O)Nc2nnc(-c3cccnc3)s2)ccc1Cl 7.94 µM and 3.98 µM
O=C(Nc1ccc2sccc2c1)Nc1nnc(-c2cccnc2)s1 10 µM
O=C(Nc1ccc(-n2ccnc2)c(F)c1)Nc1nnc(-c2ccncc2)s1 10 µM
S=C(Nc1ccc(Cl)c(Cl)c1)Nc1nnc(-c2ccncc2)s1 3.98 µM
O=C(Nc1ccc(Cl)c(Cl)c1)Nc1nnc(-c2cccnc2)s1 3.55 µM
N#Cc1ccc(NC(=O)Nc2nnc(-c3ccncc3)s2)c(Cl)c1 11.2 µM
O=C(Nc1ccc(Cl)c(Cl)c1)Nc1nnc(-c2ccncc2)s1 1.58 µM
O=C(Nc1ccc(F)c(C(F)(F)F)c1)Nc1nnc(-c2cccnc2)s1 3.55 µM

Potency, inactive:
Cc1cc(NC(=O)Nc2nnc(C3CCCCC3)s2)ccc1Cl
O=C(Nc1ccc2ccccc2c1)Nc1nnc(Br)s1
O=C(Nc1ccc2ccccc2c1)Nc1nnc(-c2ccccc2)s1
O=C(Nc1ccc(Cl)c(Cl)c1)Nc1nnc(NC2CCNCC2)s1
O=C(Nc1ccc(-c2nc3ccccc3[nH]2)cc1)Nc1ccc2c(c1)OCCO2
O=C(Nc1ccc(-c2nc3ccccc3[nH]2)cc1)Nc1ccc2c(c1)CCCO2
O=C(Nc1cccc(C(=O)O)c1)Nc1nnc(-c2ccncc2)s1
CN(C(=O)Nc1ccc2ccccc2c1)c1nnc(-c2ccncc2)s1
O=C(Nc1ccc(F)c(C(F)(F)F)c1)Nc1nnc(C2CCCCC2)s1
COc1ccc(NC(=O)Nc2ccc(-c3nc4ccccc4[nH]3)cc2)cc1OC
O=C(Nc1ccc(F)c(C(F)(F)F)c1)Nc1ccc(-c2ccncc2)s1
O=C(Nc1ccc(N2CCOCC2)c(F)c1)Nc1nnc(-c2ccncc2)s1
O=C(Nc1ccc2ccccc2c1)Nc1nnc(-c2ccc(O)cc2)s1
Cc1cc(NC(=O)Nc2nnc(C3CCCCC3)s2)ccc1Br
O=C(NCc1ccccc1)Nc1nnc(-c2ccncc2)s1
